# PGK inhibitor: qHTS Assay to Find Inhibitors of Phosphoglycerate Kinase; Potency, µM (top dose mostly 57.5 µM), actives largely listed as inhibitors; PGK/GAPDH coupled, Kinase-Glo luminescence, 60 min; 0.043% of 380,000 active; note: nearly all actives have a fitted effect of over 60% in size
#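 Luminescent ATP detection (Kinase-Glo Plus) follows a 60-minute room-temperature incubation, with wells lacking PGK as controls. Buffer: 100 mM TEA (pH 7.6), 5 mM MgCl2, 0.01% Tween-20. Coupling enzyme GAPDH (100 nM final) supplies unstable 1,3-BPG in-well.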
# PI4K2A inh: qHTS for small molecular inhibitors of PI4K2A; Phosphatidylinositol 4-kinase type 2-alpha (Homo sapiens), Q9BTU6; purified PI4K2A, ADP-Glo luminescence, 1 h; stronger effect = lower value; activity change, negative = inhibition, % at 76.9 µM; 0.13% of 420,000 active; AID 1346378, 2018; in the data active = activity change below about -50%; inconclusive = mostly about -30% to -49%
#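 ADP-Glo luminescence measured ADP generated by PI4K2A enzyme (4 ug/mL before mixing) with 1.2 mM PI substrate (pre-mix) and 300 microM ATP (pre-mix). Tris pH7.5 buffer with MgCl2, Triton X-100; 1 h reaction at ambient temperature.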
# GLS inh: qHTS for Inhibitors of Glutaminase (GLS); 0.21% of 410,000 active; Glutaminase kidney isoform, mitochondrial (Homo sapiens), O94925; GLS enzymatic activity, qHTS titration; Potency, µM (highest dose often 45.5 µM), actives largely listed as inhibitors
#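 hKGA in 45 mM KH2PO4 pH 8.2, 0.02% Tween-20 with pin-transferred compounds; 1 mM L-glutamine (stock) plus glutamate oxidase/HRP/Amplex Red coupling added. Fluorescence read initially and after 30 min at RT.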
# USP1 inh: Inhibitors of USP1/UAF1: Primary Screen | Ubiquitin carboxyl-terminal hydrolase 1 (Homo sapiens), O94782 | recombinant USP1/UAF1, Ub-Rhodamine cleavage fluorescence | Potency, µM (series often up to 57.1 µM), hits mostly inhibitors | 0.23% of 390,000 active | AID 743255, 2014; note: nearly all actives have a fitted effect of over 60% in size
# Target sequence (O94782 whole entry, looked up): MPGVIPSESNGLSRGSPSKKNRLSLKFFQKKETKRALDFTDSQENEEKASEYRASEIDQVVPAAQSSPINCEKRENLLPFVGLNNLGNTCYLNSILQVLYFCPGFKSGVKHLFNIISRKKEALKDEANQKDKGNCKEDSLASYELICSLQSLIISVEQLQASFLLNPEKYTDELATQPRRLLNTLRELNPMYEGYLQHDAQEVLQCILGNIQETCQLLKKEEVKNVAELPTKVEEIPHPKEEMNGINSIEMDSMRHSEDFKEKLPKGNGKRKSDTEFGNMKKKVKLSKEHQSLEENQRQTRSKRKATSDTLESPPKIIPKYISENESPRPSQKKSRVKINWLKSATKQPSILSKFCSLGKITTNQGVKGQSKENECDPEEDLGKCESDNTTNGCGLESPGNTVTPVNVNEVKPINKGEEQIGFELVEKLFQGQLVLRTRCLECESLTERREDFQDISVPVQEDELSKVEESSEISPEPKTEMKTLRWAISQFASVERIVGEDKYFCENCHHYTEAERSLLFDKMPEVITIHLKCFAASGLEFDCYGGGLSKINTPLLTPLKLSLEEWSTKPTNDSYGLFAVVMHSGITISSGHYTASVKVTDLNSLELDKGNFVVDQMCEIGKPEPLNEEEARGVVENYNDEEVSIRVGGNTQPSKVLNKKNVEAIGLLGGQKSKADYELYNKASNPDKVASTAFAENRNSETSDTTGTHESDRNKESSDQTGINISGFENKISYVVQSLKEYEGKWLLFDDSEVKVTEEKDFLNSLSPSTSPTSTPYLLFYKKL
#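 Step one: compound is pinned into 1nM USP1/UAF1 in HEPES pH 7.8 buffer with TCEP. Step two: 15 min room-temperature incubation. Step three: Ub-Rho (150nM final) starts cleavage, tracked by fluorescence over six one-minute reads.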
# Hits are given with their value; 0 = inactive; ? = inconclusive; - = not tested or not shown; ! = repeats disagree; [ ] = another dose, or the depositor's remark. The list is not random: actives were taken first. Their share in the collection is about 0.53%. Unless noted, calls come from the whole dose curve; as a rule, active = well fitted curve in the direction sought with a large enough effect; inconclusive = small, poorly fitted or top-dose-only effect, or another doubt; inactive = no such curve, though single readings can be large; an effect the other way counts as inactive or inconclusive.
SMILES,PGK inhibitor,PI4K2A inh,GLS inh,USP1 inh
CCN1/C(=C\C=C\C2=[N+](CC)c3ccccc3C2(C)C)C(C)(C)c2ccccc21,?,?,?,14µM
Nc1cccc2c(O)cccc12,0,0,13µM,?
NC(=O)CI,-,-54,-,-
Cc1cc(C)cc(N2C(=O)NC(=O)/C(=C\c3cccn3-c3ccc(Cl)cc3)C2=O)c1,0,-50,0,0
CCn1nc(/C=C/c2ccccc2)nc2c(=O)n(C)c(=O)nc1-2,?,-69,0,1.1µM
CC(Cc1ccccc1)N(C)Cc1ccco1 (stereo not given),-,0,-,-
CC[C@H](C)/C=C(C)/C=C/C1=CC2=C(Cl)C(=O)[C@](C)(OC(C)=O)C(=O)C2=CO1,?,?,0,25µM
CCc1cc(OC)c(CC(C)N)cc1OC (stereo not given),-,-,0,-
ClCCN1CCCC1,-,0,-,-
O=[N+]([O-])/C=C/c1c(Cl)cccc1Cl,0,0,7.9µM,0
COc1ccc(N2C(=O)NC(=O)/C(=C/c3ccc([N+](=O)[O-])s3)C2=O)cc1,?,?,0,22µM
NC(Cc1cc(O)c(O)cc1O)C(=O)O (stereo not given),-,-80,-,-
CCOC(C(=O)OCCN(C)C)(c1ccccc1)c1ccccc1,-,0,-,-
COC(=O)[C@@]1(C#N)[C@@H]2C=CC(C(C)=O)=CN2[C@@H](C(N)=O)[C@@H]1c1ccc(F)cc1,0,0,0,28µM
CCn1nc(-c2cccs2)nc2c(=O)n(C)c(=O)nc1-2,?,-61,0,0.22µM
CC(C(O)c1ccccc1)N(C)C/C=C/c1ccccc1 (stereo not given),-,0,-,-
O=C1[O][Sb-]23[O]C(=O)C([O]2)C2[O][Sb-]4([O]C(=O)C([O]4)C1[O]3)[O]C2=O,-,-,0,-
COC(=O)c1nc(-c2ccc3c(n2)C(=O)C(N)=C(OC)C3=O)c(N)c(-c2ccc(OC)c(OC)c2O)c1C,0,0,0,7.1µM
COc1cccc(N2C(=O)NC(=O)/C(=C/c3ccc([N+](=O)[O-])s3)C2=O)c1,0,0,?,?
Cc1ccc(N2C(=O)/C(=C/c3ccc(CN(CCC#N)S(C)(=O)=O)o3)C(=O)NC2=S)cc1,?,0,11µM,0
CC1(C)CC/C(=C\c2ccc(Cl)cc2)C1(O)Cn1cncn1 (stereo not given),-,-,0,-
C[C@@H]1[C@H](O)[C@@H](C)C=CC=CCCC=CC=CC=CC=C[C@H](O[C@H]2O[C@@H](C)[C@H](O)[C@@H](N)[C@@H]2O)CC2O[C@](O)(C[C@@H](O)[C@H](O)CC[C@@H](O)C[C@@H](O)C[C@@H](O)CC(=O)O[C@H]1C)C[C@H](O)[C@H]2C(=O)O,-,-,0,-
Nc1cccc2c(N)cccc12,-,0,0,-
CCOC(=O)[C@]1(C#N)[C@@H]2C=CC(C(N)=O)=CN2[C@@H](C(N)=O)[C@@H]1c1ccc(F)cc1,0,0,0,?
C[C@]12CC[C@H]3[C@@H](CCC4=CC(=O)CC[C@@H]43)[C@@H]1CC[C@@H]2OC(=O)CCc1ccco1,-,0,-,-
SMILES,PGK inhibitor,PI4K2A inh,GLS inh,USP1 inh
CC(C)[C@H]1C(=O)N2CCC[C@H]2[C@]2(O)O[C@](NC(=O)[C@@H]3C=C4c5cccc6[nH]cc(c56)C[C@H]4N(C)C3)(C(C)C)C(=O)N12,0,0,0,22µM
CCC(=O)O[C@@](Cc1ccccc1)(c1ccccc1)[C@H](C)CN(C)C,-,-,0,-
COc1cc(CC(C)N)c(OC)cc1C (stereo not given),-,-,0,-
CCN(CC)c1ccc(/C=C/[N+](=O)[O-])cc1,0,0,0,?
O=C(c1ccccc1)c1ccc(N=Nc2c(O)[nH]c(=O)[nH]c2=O)cc1,0,0,10µM,0
COc1ccccc1N1C(=O)NC(=O)/C(=C/c2ccc([N+](=O)[O-])s2)C1=O,0,0,0,32µM
Cc1[nH]n(-c2ccccc2)c(=O)c1C(c1cccc([N+](=O)[O-])c1O)c1c(C)[nH]n(-c2ccccc2)c1=O,0,0,10µM,0
O=c1[nH]c(=O)n(-c2ccccc2)c(O)c1/C=C/C=Nc1ccccc1,0,0,0,?
Cc1cc(/C=C2\C(=O)NC(=O)N(c3ccc(Br)cc3)C2=O)c(C)n1-c1cc(C(=O)O)cc(C(=O)O)c1,14µM,0,10µM,?
Cc1c(N)nc([C@@H](CC(N)=O)NC[C@H](N)C(N)=O)nc1C(=O)N[C@H](C(=O)N[C@H](C)[C@H](O)[C@H](C)C(=O)N[C@@H](C(=O)NCCc1nc(-c2nc(C(=O)NCCC[S+](C)C)cs2)cs1)[C@H](C)O)[C@H](O[C@@H]1O[C@@H](CO)[C@@H](O)[C@H](O)[C@@H]1O[C@H]1O[C@H](CO)[C@H](O)[C@H](OC(N)=O)[C@@H]1O)c1cnc[nH]1,-,-,0,-
Fc1cc(Br)ccc1CBr,-,0,-,-
CCN1C(=O)NC(=O)/C(=C/c2cc(C)n(-c3sc(C)c(C)c3C#N)c2C)C1=O,0,0,0,0
Cc1ccc(N2C(=O)NC(=O)/C(=C\c3cc(C)n(-c4sc5c(c4C#N)CCCC5)c3C)C2=O)cc1,0,0,?,28µM
CN1Cc2c(c(C#N)c(N)n(C)c2=S)CC1(C)C,0,0,0,28µM
COc1cc(C(c2c(C)[nH]n(-c3ccccc3)c2=O)c2c(C)[nH]n(-c3ccccc3)c2=O)cc(OC)c1OC,0[11.5 µM],?,0,?
CC(C)C[C@H]1C(=O)N2CCCC2[C@]2(O)O[C@](NC(=O)[C@@H]3C=C4c5cccc6[nH]cc(c56)CC4N(C)C3)(C(C)C)C(=O)N12 (stereo not given in full),0,0,0,13µM
CCOc1ccc(-n2c(-c3cccs3)nc3ccccc3c2=O)cc1,0,0,0,0
COc1ccc(N2C(=O)NC(=O)/C(=C\c3ccc([N+](=O)[O-])s3)C2=O)cc1,0,0,13µM,16µM
CN1C(=O)/C(=C/c2cccn2-c2ccc3ccccc3c2)C(=O)NC1=S,0,-61,0,0
O=Cc1ccc(O)c(O)c1,0,0,?,0
CCCCCC(O)C1C(=O)OC(C)C(O)\C=C/C=C\C=C/C=C\C=C(\C)C(O)C(O)C(O)CC(O)CC(O)CC(O)CC(O)CC1O (stereo not given),-,-,28µM!,-
CCOC(=O)C1CCCN(c2ccc([N+](=O)[O-])c3nonc23)C1 (stereo not given),0,0,0,25µM
CCOc1ccc(N2C(=O)NC(=O)/C(=C\c3cc(OC)c(OC)cc3[N+](=O)[O-])C2=O)cc1,0,0,0,?
Cc1ccc2c(c1)[C@]13CCCC[C@@H]1[C@@H](C2)N(C)CC3,-,-,0,-
COc1ccc(-n2c(O)c(/C=C/C=Nc3ccccc3)c(=O)[nH]c2=O)cc1,0,0,0,32µM
CN(N=O)c1ccc(O)c(O)c1,-,-57,-,-
